In PubChem BioAssay (NCATS) one finds activation and Potency data, which are given here for eight compounds.

Several values for one entry are separate records, joined by “and”; a condition that tells them apart may be missing. Identical values can stand only once. Inconclusive results are not listed. Unmarked numbers belong to inactive results. Activity calls are given as the source filed them. Unless noted, calls follow the shape of the dose curve; as a rule, active = well fitted curve in the direction sought with a large enough effect; inconclusive = small, poorly fitted or top-dose-only effect, or another doubt; inactive = no such curve, though single readings can be large; an effect the other way counts as inactive or inconclusive.

For assay [1], the target named is Cellular tumor antigen p53 (Homo sapiens) (UniProt P04637). In words: Primary qHTS for small molecule compounds that upregulate eGFP-tagged delta133p53alpha (in N-terminal) cells. (AID 2060322). Also: nearly all actives have a fitted effect of over 75% in size. Also: potency is read from the fitted curve at half-maximal effect.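 As to activation: cells pre-induced with doxycycline then dosed without doxycycline; series mostly up to about 56 µM; 0% = DMSO vehicle and 100% = reference activator.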 The conditions noted are these: NCI-H358 eGFP-delta133p53alpha fluorescence, 24 h; activation: active compounds read high. The essentials: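 NCI-H358 cells pre-induced 24 h with 10 ng/ml doxycycline for eGFP-delta133p53alpha, plated dox-free and exposed 24 h at 37C to titrated compounds. Fixed, Hoechst-stained; gated GFP peak intensity by laser scanning cytometry, normalized to DMSO (0%) and 57.5 uM 5-azacytidine (100%).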
Sequence of Cellular tumor antigen p53 (Homo sapiens) (P04637 whole entry, looked up): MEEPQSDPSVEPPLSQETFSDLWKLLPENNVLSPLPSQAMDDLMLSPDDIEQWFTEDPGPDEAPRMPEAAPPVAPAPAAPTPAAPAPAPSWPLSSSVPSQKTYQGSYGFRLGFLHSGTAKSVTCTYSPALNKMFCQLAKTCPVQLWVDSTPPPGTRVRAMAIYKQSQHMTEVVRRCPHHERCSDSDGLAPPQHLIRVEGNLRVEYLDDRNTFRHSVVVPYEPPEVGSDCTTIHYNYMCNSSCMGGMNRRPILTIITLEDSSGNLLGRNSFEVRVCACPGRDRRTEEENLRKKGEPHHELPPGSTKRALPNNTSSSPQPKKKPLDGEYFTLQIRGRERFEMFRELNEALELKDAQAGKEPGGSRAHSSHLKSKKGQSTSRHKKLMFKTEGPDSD
In general terms: In qHTS, concentration-response curves come from the screen itself.

For assay [2], the target named is Aldehyde dehydrogenase, mitochondrial (Homo sapiens) (UniProt P05091). In words: qHTS for Inhibitors of the Aldehyde Dehydrogenase Family (ALDH2) Validation screens (AID 2061302; active = well fitted inhibition curve with a large enough effect; title and protocol of this record describe different tests;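 also: plate controls were DMSO vehicle for no effect and maximal DPI positive control response for full effect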).
Assay [3] has as its target Retinaldehyde dehydrogenase 3 (Homo sapiens) (UniProt P47895). In words: qHTS for Inhibitors of the Aldehyde Dehydrogenase Family (ALDH1A3) Validation screen (AID 2061312). Also: % is scaled to controls: 0 for no effect and ±100 for the full control effect; nearly all actives have a fitted effect of over 45% in size.
Assay [4] deals with Aldehyde dehydrogenase, mitochondrial (Homo sapiens) (UniProt P05091). In words: qHTS for Inhibitors of the Aldehyde Dehydrogenase Family (ALDH2) Primary screen (AID 2061308).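 Also: plate controls were vehicle for no effect and reference inhibitor for full effect; nearly all actives have a fitted effect of over 55% in size.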
The target in assay [5] is Retinaldehyde dehydrogenase 3 (Homo sapiens) (UniProt P47895). In words: qHTS for Inhibitors of the Aldehyde Dehydrogenase Family (ALDH1A3) Primary screen (AID 2061315).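 Also: plate controls were DMSO vehicle for no effect and reference inhibitor for full effect.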
A short description of assay [6]: BET inhibitor-based combinations targeting novel dependencies in MECOM-rearranged (r) AML: MV-4-11 cell line (AID 2202233). Also: potency is read from the fitted curve at half-maximal effect; nearly all actives have a fitted effect of over 45% in size. The essentials: (§1)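 Cells were plated at 500 per well and exposed to each drug across an 11-point dose range for 48 hr at standard incubator conditions. Viability was read by CellTiter-Glo luminescence, and activity was expressed as AUC and per-cell-line Z-transformed AUC.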

Assay [7] is described as follows: BET inhibitor-based combinations targeting novel dependencies in MECOM-rearranged (r) AML: HNT-34 cell line (AID 2202234). Also: potency is read from the fitted curve at half-maximal effect; nearly all actives have a fitted effect of over 35% in size. In short, it runs like this:
as §1

For `CC[C@H]1OC(=O)[C@H](C)[C@@H](O[C@H]2C[C@@](C)(OC)[C@@H](O)[C@H](C)O2)[C@H](C)[C@@H](O[C@@H]2O[C@H](C)C[C@H](NC)[C@H]2O)[C@](C)(O)C[C@@H](C)CN(C)[C@H](C)[C@@H](O)[C@]1(C)O`, the activation in assay [1] is -4.2%. Besides, the Potency entry in assay [2] and in assay [3] was “inactive” throughout.

As to `COc1cc2ncnc(Nc3cccc(Cl)c3)c2cc1OC`, the activation in assay [1] is 23.2% and -41%. The Potency entry in assay [2], in assay [4], in assay [3] and in assay [5] was “inactive” in each case. Further, the Potency in assay [6] is 8.33 µM (active); in assay [7], 13.2 µM (active).

`CC1=C(/C=C/C(C)=C/C=C/C(C)=C/C(=O)Nc2ccc(O)cc2)C(C)(C)CCC1`: the activation in assay [1] was -39.3%. Moreover, the Potency result in assay [2] and in assay [3] was “inactive” each time.

For the compound `COC(=O)C1=C(C)NC(C)=C(C(=O)OC)C1c1cccc(NC(=O)NCCCN2CCC(c3cccc(OC)c3)CC2)c1`, the Potency in assay [1] was 21.3 µM (active). Also, the Potency entry in assay [2], in assay [4], in assay [3] and in assay [5] was “inactive” each time.

As to `COc1ccccc1OCCNCC(O)COc1cccc2[nH]c3ccccc3c12` (centres undefined), the activation in assay [1] is 23.9% and -57.4%. Besides, the Potency entry in assay [2] and in assay [3] was “inactive” throughout.

With `COC(=O)C1=CO[C@@H](O)[C@@H]2C(CO)=CC[C@H]12`, the activation in assay [1] was 8.04%. The Potency result in assay [2], in assay [4], in assay [3] and in assay [5] was “inactive” throughout.

As for `CN1CCN(c2nc3cc(C(F)(F)F)ccc3n3cccc23)CC1`, in assay [1], the activation was -11.1%. The Potency result in assay [2] and in assay [3] was “inactive” throughout.

Turning to `CCOC(=O)CSc1nc2c(sc3ccccc32)c(=O)n1CCCN1CCCC1`, the activation in assay [1] is 2.86%. For the same compound, the Potency result in assay [2], in assay [4], in assay [3] and in assay [5] was “inactive” each time.
